Among the test systems are NCI-H23 lung; NCI-H226 lung; NCI-H322M lung; HOP-62 NSCLC; NCI-H460 lung; HOP-92 NSCLC; NCI-H522 lung; A549/ATCC NSCLC; 786-0 renal; COLO 205 colon; DU-145 prostate; K-562 leukemia; MALME-3M melanoma; MDA-MB-231 breast; RXF 393 renal; SF-268 CNS; SF-539 CNS; UACC-257 melanoma; M14 melanoma; SF-295 CNS.
What all share (test): NCI-60 one-dose screen, 48 h (100 = growth as untreated, 0 = no growth, -100 = all killed)
What all share (details): 10 µM unless noted

Several values for one entry are separate records, joined by “and”; a condition that tells them apart may be missing. Equal entries are not always repeated. About 83,000 compounds went through this panel and 20% of them were active in at least one assay; those are over-represented in the sample as a whole.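 Cells were grown in 96-well plates and exposed to the test compound at a single concentration for 48 hours; results are reported as percent growth, with values below 10 considered active.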 Activity calls are given as the source filed them.

In the case of `O=C(CCc1ccc(O)cc1)N/N=C/c1cc(Br)ccc1O`, the growth in the assay on NCI-H23 lung was 61.4% (inactive); in the assay with NCI-H226 lung, 95.1% (inactive); in the assay on NCI-H322M lung, 38.9% (inactive); with HOP-62 NSCLC, 62.7% (inactive); in the assay on NCI-H460 lung it was 29.7% (inactive); in the assay with HOP-92 NSCLC, 80.7% (inactive). The growth in the assay with NCI-H522 lung is 77.5% (inactive); with A549/ATCC NSCLC, 47.6% (inactive); with 786-0 renal, 42% (inactive); in the assay on COLO 205 colon, 92% (inactive); in the assay on DU-145 prostate, 63.2% (inactive); in the assay with K-562 leukemia it was 15.4% (inactive). The growth in the assay on MALME-3M melanoma was 87.1% (inactive); in the assay with MDA-MB-231 breast, 59.7% (inactive); with RXF 393 renal, 76.6% (inactive); with SF-268 CNS, 48.3% (inactive); with SF-539 CNS, 39.9% (inactive); in the assay with UACC-257 melanoma it was 55.5% (inactive). Further, the growth in the assay with M14 melanoma is 39.9% (inactive).
`CC(C)Oc1ccc2cc(-c3nn(CC4CCNCC4)c4ncnc(N)c34)ccc2c1`: the growth with NCI-H23 lung is 67.3% (inactive) and 42.6% (inactive); in the assay on NCI-H226 lung it was 97.6% (inactive) and 63.7% (inactive); with NCI-H322M lung, 89.8% (inactive) and 53.9% (inactive); in the assay on HOP-62 NSCLC, 79.8% (inactive) and 53.2% (inactive); in the assay with NCI-H460 lung it was 102% (inactive) and 15.8% (inactive); in the assay on HOP-92 NSCLC it was 66.1% (inactive) and -1.47% (active). In addition, the growth is 87.2% (inactive) and -28% (active) in the assay with NCI-H522 lung; 80.1% (inactive) and 16.9% (inactive) in the assay with A549/ATCC NSCLC; 89.3% (inactive) and -32.9% (active) in the assay with 786-0 renal; 74.4% (inactive) and -47.7% (active) with COLO 205 colon; 107% (inactive) and 40.4% (inactive) in the assay with DU-145 prostate; 43.1% (inactive) and -68.4% (active) with K-562 leukemia. The growth with MALME-3M melanoma is 73.7% (inactive) and -77.1% (active); with MDA-MB-231 breast, 60.5% (inactive) and -42.9% (active); with RXF 393 renal it was 39.3% (inactive) and -73.3% (active); in the assay with SF-268 CNS it was 88.4% (inactive) and 1.08% (active); in the assay on SF-295 CNS, 97.8% (inactive) and -54.6% (active); in the assay on SF-539 CNS, 73.1% (inactive) and -83.1% (active). In addition, the growth with UACC-257 melanoma is -81.8% (active); in the assay with M14 melanoma it was 5.7% (active) and -84.7% (active).
As for `CC(O)(CC(=O)CC(=O)c1ccccc1)c1ccccc1` (centres undefined), the growth was 102% (inactive) and 87.4% (inactive) in the assay with NCI-H23 lung; 93.9% (inactive) and 86% (inactive) in the assay with NCI-H226 lung; 116% (inactive) and 105% (inactive) in the assay with NCI-H322M lung; 106% (inactive) and 99.2% (inactive) in the assay with HOP-62 NSCLC; 94.2% (inactive) and 101% (inactive) in the assay on NCI-H460 lung; 100% (inactive) and 94.7% (inactive) in the assay with HOP-92 NSCLC. Also, the growth was 90.9% (inactive) and 96.4% (inactive) in the assay on NCI-H522 lung; 103% (inactive) and 97.4% (inactive) in the assay with A549/ATCC NSCLC; 101% (inactive) and 106% (inactive) in the assay with 786-0 renal; 127% (inactive) with COLO 205 colon; 143% (inactive) and 102% (inactive) in the assay with DU-145 prostate; 91.2% (inactive) in the assay with K-562 leukemia. The growth in the assay with MALME-3M melanoma was 113% (inactive) and 96.5% (inactive); in the assay on MDA-MB-231 breast, 97.4% (inactive) and 88.5% (inactive); with RXF 393 renal, 94.1% (inactive) and 93.3% (inactive); with SF-268 CNS, 110% (inactive) and 98.8% (inactive); in the assay with SF-295 CNS it was 91.1% (inactive); in the assay on SF-539 CNS, 104% (inactive) and 108% (inactive). Further, the growth was 90.6% (inactive) and 110% (inactive) in the assay with UACC-257 melanoma; 96.1% (inactive) and 96% (inactive) in the assay on M14 melanoma.
For the compound `CN1CCN(CCC=C2c3ccccc3Sc3ccc(S(=O)(=O)N(C)C)cc32)CC1`, the growth in the assay with NCI-H23 lung is 84.4% (inactive) and 91% (inactive); in the assay with NCI-H226 lung, 111% (inactive) and 108% (inactive); in the assay on NCI-H322M lung, 66.9% (inactive) and 77.2% (inactive); in the assay on HOP-62 NSCLC it was 75.9% (inactive) and 83.8% (inactive); in the assay on NCI-H460 lung, 82.7% (inactive) and 82% (inactive); in the assay on HOP-92 NSCLC it was 29.4% (inactive). For the same compound, the growth with NCI-H522 lung is 44.2% (inactive) and 58.5% (inactive); in the assay with A549/ATCC NSCLC, 69.3% (inactive) and 79.6% (inactive); with 786-0 renal, 41.6% (inactive) and 58.5% (inactive); in the assay with COLO 205 colon, -83.1% (active) and 44% (inactive); in the assay on DU-145 prostate, 88.1% (inactive) and 101% (inactive); in the assay with K-562 leukemia, 1.04% (active) and -15.5% (active). Besides, the growth in the assay on MALME-3M melanoma was -13.1% (active) and 40.5% (inactive); in the assay on MDA-MB-231 breast, 42.8% (inactive) and 69.3% (inactive); in the assay with RXF 393 renal, 30.4% (inactive) and 60% (inactive); with UACC-257 melanoma it was -83.1% (active) and -57.7% (active); in the assay with M14 melanoma it was -67% (active) and -79.2% (active).
On to `Oc1ccccc1/C=N\NC(=S)N/N=C/c1ccccc1O`, for which the growth was 62.6% (inactive) and 58.7% (inactive) in the assay with NCI-H23 lung; 68.1% (inactive) and 43.4% (inactive) in the assay on NCI-H226 lung; 24.8% (inactive) and 29.7% (inactive) with NCI-H322M lung; 48.9% (inactive) and 71.5% (inactive) in the assay on HOP-62 NSCLC; 19.5% (inactive) and 12.5% (inactive) with NCI-H460 lung; 45.9% (inactive) and 62.4% (inactive) with HOP-92 NSCLC. Moreover, the growth in the assay on NCI-H522 lung was 31% (inactive) and 2.87% (active); in the assay on 786-0 renal, 29% (inactive) and 27.1% (inactive); with COLO 205 colon, 65.6% (inactive) and 48.7% (inactive); with DU-145 prostate, 55% (inactive) and 44.6% (inactive); in the assay on K-562 leukemia it was 26% (inactive); in the assay with MALME-3M melanoma it was 39.6% (inactive) and 42.9% (inactive). Further, the growth is 55% (inactive) and 44.2% (inactive) in the assay with MDA-MB-231 breast; 80.7% (inactive) and 63.9% (inactive) with RXF 393 renal; 50% (inactive) and 37% (inactive) in the assay with SF-268 CNS; 22.4% (inactive) and 30.6% (inactive) in the assay with SF-295 CNS; 45.4% (inactive) and 23.2% (inactive) in the assay on SF-539 CNS; 40.3% (inactive) and 34.2% (inactive) in the assay with UACC-257 melanoma. Further, the growth in the assay with M14 melanoma was 24.4% (inactive) and 24.5% (inactive).
On to `O[C@H](c1cc(C(F)(F)F)nc2c(C(F)(F)F)cccc12)[C@@H]1CCCCN1`, for which the growth is 79.2% (inactive) and 77.8% (inactive) with NCI-H23 lung; 93.5% (inactive) and 58.9% (inactive) with NCI-H226 lung; 68.6% (inactive) and 52% (inactive) in the assay on NCI-H322M lung; 71.3% (inactive) and 74.6% (inactive) in the assay with HOP-62 NSCLC; 27.7% (inactive) and 23.6% (inactive) in the assay with NCI-H460 lung; 9.97% (active) and -8.33% (active) with HOP-92 NSCLC. Further, the growth in the assay with NCI-H522 lung is 58.4% (inactive) and 22.8% (inactive); in the assay on A549/ATCC NSCLC, 56.9% (inactive) and 67.1% (inactive); in the assay on 786-0 renal it was 42.4% (inactive) and 56.6% (inactive); in the assay with COLO 205 colon, 62.3% (inactive) and 60.5% (inactive); with DU-145 prostate it was 67% (inactive) and 70.2% (inactive); in the assay with K-562 leukemia, 8.6% (active) and 11.9% (inactive). Besides, the growth is 89.6% (inactive) and 82.2% (inactive) with MALME-3M melanoma; 15.1% (inactive) and 17.7% (inactive) with MDA-MB-231 breast; 44% (inactive) and 43.3% (inactive) in the assay with RXF 393 renal; 57.9% (inactive) and 56.6% (inactive) in the assay on SF-268 CNS; 93.6% (inactive) in the assay with SF-295 CNS; 81.1% (inactive) and 75.6% (inactive) in the assay with SF-539 CNS. The growth in the assay with UACC-257 melanoma was 58.1% (inactive) and 75.4% (inactive); in the assay with M14 melanoma it was 67.2% (inactive) and 71.8% (inactive).
For the compound `CC(=O)Nc1cc(S(=O)(=O)O)cc2cc(S(=O)(=O)O)c(N=Nc3ccccc3)c(O)c12`, the growth with NCI-H23 lung is 96.3% (inactive) and 101% (inactive); in the assay on NCI-H226 lung, 99.7% (inactive) and 105% (inactive); in the assay on NCI-H322M lung, 112% (inactive) and 91.9% (inactive); with HOP-62 NSCLC, 140% (inactive) and 98.6% (inactive); in the assay on NCI-H460 lung, 104% (inactive) and 103% (inactive); in the assay with HOP-92 NSCLC, 82% (inactive) and 102% (inactive). In addition, the growth with NCI-H522 lung was 112% (inactive) and 82.3% (inactive); with 786-0 renal, 106% (inactive) and 103% (inactive); in the assay on COLO 205 colon, 99.7% (inactive) and 109% (inactive); with DU-145 prostate, 118% (inactive) and 114% (inactive); with K-562 leukemia it was 107% (inactive) and 84.6% (inactive); in the assay with MALME-3M melanoma, 110% (inactive) and 99.4% (inactive). For the same compound, the growth with MDA-MB-231 breast was 100% (inactive) and 104% (inactive); in the assay on RXF 393 renal, 107% (inactive) and 113% (inactive); with SF-268 CNS, 107% (inactive) and 100% (inactive); with SF-295 CNS it was 105% (inactive) and 110% (inactive); with SF-539 CNS, 105% (inactive); with UACC-257 melanoma it was 115% (inactive) and 94.5% (inactive). Also, the growth with M14 melanoma is 103% (inactive) and 97.8% (inactive).
Regarding `CCN(CC)CCCC(C)Nc1ccnc2cc(Oc3ccccc3)ccc12` (centres undefined), the growth was 90.1% (inactive) and 78.7% (inactive) in the assay on NCI-H23 lung; 99.7% (inactive) and 112% (inactive) in the assay with NCI-H226 lung; 84.7% (inactive) and 105% (inactive) in the assay on NCI-H322M lung; 68.9% (inactive) and 83.2% (inactive) with HOP-62 NSCLC; 69.7% (inactive) and 96.5% (inactive) in the assay with NCI-H460 lung; -6.39% (active) and 60.3% (inactive) in the assay on HOP-92 NSCLC. Further, the growth was 55.9% (inactive) with NCI-H522 lung; 58.7% (inactive) and 86.6% (inactive) with A549/ATCC NSCLC; 64.3% (inactive) and 84.6% (inactive) in the assay on 786-0 renal; 47.6% (inactive) and 60.2% (inactive) with COLO 205 colon; 91.4% (inactive) and 87.4% (inactive) in the assay on DU-145 prostate; 1.73% (active) and 41.2% (inactive) in the assay on K-562 leukemia. For the same compound, the growth is 78% (inactive) and 89.4% (inactive) in the assay with MALME-3M melanoma; 40.1% (inactive) and 34.1% (inactive) in the assay on MDA-MB-231 breast; 17.8% (inactive) and 70.7% (inactive) in the assay on RXF 393 renal; 54.5% (inactive) and 67.1% (inactive) in the assay on SF-268 CNS; 81.5% (inactive) and 74.9% (inactive) with SF-295 CNS; 1.83% (active) and 4.93% (active) with SF-539 CNS. Besides, the growth was -67.2% (active) and -56.4% (active) with UACC-257 melanoma; -43.4% (active) and -81.6% (active) in the assay on M14 melanoma.

Source of the values: PubChem BioAssay (NCI).
